Results filed as inconclusive are left out. Activity calls are given as the source filed them. How the source made its calls: active means hit-call score of the fitted dose curve at least 0.9, where 1 is the maximum; inconclusive means response in the unintended direction; inactive means score below 0.9.
Test: ATG_M_32_TRANS: Attagene TRANS-FACTORIAL HepG2 Assay for M32 Transcription Factor (Internal Marker) (AID 2282984)
Conditions: HepG2 Attagene TRANS M32 internal marker reporter
Method: ATG_TRANS is a cell-based, multiplexed-readout assay that uses HepG2, a human liver cell line, with measurements taken at 24 hours after chemical dosing in a 24-well plate.ATG_M_32_TRANS is one of 30 assay component(s) measured or calculated from the ATG_TRANS assay. It is designed to make measurements of mRNA induction, a form of inducible reporter, as detected with fluorescence intensity signals by Reverse transcription polymerase chain reaction (RT-PCR) and Capillary electrophoresis technology.Data from the assay component ATG_M_32_TRANS was analyzed into 1 assay endpoint. This assay endpoint, ATG_M_32_TRANS, was analyzed in the positive analysis fitting direction relative to DMSO as the negative control and baseline of activity. Using a type of inducible reporter, measures of mRNA for gain-of-signal activity can be used to understand the background control at the transcription factor-level as they relate to the gene . Furthermore, this assay endpoint can be referred to as a secondary readout, because this assay has produced multiple assay endpoints where this one serves a background control function. To generalize the intended target to other relatable targets, this assay endpoint is annotated to the background measurement intended target family, where the subfamily is internal marker.
Human liver HepG2 cells are transiently transfected with multiple reporter transcription units (MRTUs) in 6-well plates using FuGene 6 reagent (Roche; 3 ml FuGene/1 mg DNA). The MRTU constructs are regulated by a cis-regulating element (promoter). […] A major difference between the CIS and TRANS system is that in CIS activities of endogenous TFs are measured, whereas the TRANS assay evaluates changes in activities of exogenous, chimeric NR-Gal4 proteins. […] At the end of 24 hour incubation, total RNA was isolated using TriZol reagent (Invitrogen). The isolated RNA is then reverse-transcribed using oligo(dT) primer and Mo-MLV reverse transcriptase (Invitrogen) with DNAse I (Ambion) treatment for 30 min. The one-tenth of the produced cDNA was amplified by PCR using Taq DNA polymerase (Invitrogen) and two reporter sequence-specific primers. The PCR products were fluorescently labeled by primer extension with 6-arboxyfluorescein (6-FAM) 5'-labeled reporter sequence-specific primer (2 min at 95 C, 20 s at 68 C and 10 min at 72 C) and these products were digested with 5U of HpaI (New England Biolabs) for 2h at 37 C. The fragments were purified using Qiaquick PCR columns (Qiagen), analyzed on an ABI 3130xL genetic analyzer (Applied Biosystems) with peak positions identified by using a set of X-rhodamine (ROX)-labeled MapMarker1000 molecular weight standards (BioVentures). The raw capillary electrophoresis data was processed using Attagraph software (Attagene).

With CC/C(=C(\c1ccccc1)c1ccc(OCCN(C)C)cc1)c1ccccc1 as the compound, how does the outcome read?
Its outcome is “inactive”.

With Cc1cccc(O)c1 as the compound, how does the outcome read?
The outcome was “inactive”.

For CC1=CC(C)C(C=O)C(C)C1 (stereo not given) (tested in a mixture with another compound), which outcome is on record?
Its outcome is “inactive”.

Which outcome does the source give for CC1(C)CC(N)CC(C)(CN)C1 (stereo not given) here?
Its outcome is “inactive”.

With CC(C)CCOC(=O)CC(C)C as the compound, how does the outcome read?
Its outcome is “inactive”.

Which outcome does the source give for CC(=O)OC(C)(C)C here?
Its outcome is “inactive”.

With CCCC(O)C(CC)CO (stereo not given) as the compound, how does the outcome read?
The outcome was “inactive”.

Which outcome does the source give for CCCCCCCOC(C)=O here?
Its outcome is “inactive”.

Which outcome does the source give for CCC(CC)CO here?
Its outcome is “inactive”.

With O=C(O)C1=NN(c2ccc(S(=O)(=O)O)cc2)C(=O)C1 as the compound, how does the outcome read?
Its outcome is “inactive”.

With Cc1cc(O)c(C)c(C)c1O as the compound, how does the outcome read?
The outcome was “inactive”.

For C=C(C)C(=O)OCCC[Si](OC)(OC)OC, which outcome is on record?
Its outcome is “inactive”.

With NS(=O)(=O)c1cc(C(=O)O)c(NCc2ccco2)cc1Cl as the compound, how does the outcome read?
The outcome was “inactive”.

For CC(C)COC(=O)c1ccccc1O, which outcome is on record?
The outcome was “inactive”.

Which outcome does the source give for CCCCCCCCOS(=O)(=O)O here?
Its outcome is “inactive”.

Which outcome does the source give for COc1ccccc1NC(=O)CC(C)=O here?
The outcome was “inactive”.

Which outcome does the source give for CC/C=C\C#N here?
The outcome was “inactive”.

Which outcome does the source give for CN(C)C here?
Its outcome is “inactive”.

With [Cu+] as the compound, how does the outcome read?
The outcome was “inactive”.

With CCNC(=S)NCC as the compound, how does the outcome read?
Its outcome is “inactive”.

Which outcome does the source give for O=[N+]([O-])c1cc(N(CCO)CCO)ccc1NCCO here?
The outcome was “inactive”.

Which outcome does the source give for CCOC(=O)C=Cc1ccccc1 here?
The outcome was “inactive”.

With CCCCOCC(C)OCC(C)O (stereo not given) as the compound, how does the outcome read?
Its outcome is “inactive”.

Which outcome does the source give for O=C(O)c1cccc(Cl)n1 here?
The outcome was “inactive”.

For CCc1cccc(O)c1, which outcome is on record?
Its outcome is “inactive”.

With CCCCCCCCCO as the compound, how does the outcome read?
Its outcome is “inactive”.

For c1ccc(OCCOc2ccccc2)cc1, which outcome is on record?
Its outcome is “inactive”.

With CCC(=O)OC(C)(C)C1CC=C(C)CC1 (stereo not given) as the compound, how does the outcome read?
Its outcome is “inactive”.

For CCCCN(CCCC)CCCCCCN(CCCC)CCCC, which outcome is on record?
Its outcome is “inactive”.

With CCCCCc1cccc(=O)o1 as the compound, how does the outcome read?
The outcome was “inactive”.

With O=S1(=O)CC(Cl)(Cl)C(Cl)(Cl)C1 as the compound, how does the outcome read?
Its outcome is “inactive”.

With CN(C)c1ccc(C=O)cc1 as the compound, how does the outcome read?
The outcome was “inactive”.

With CCn1cc(C(=O)O)c(=O)c2ccc(C)nc21 as the compound, how does the outcome read?
Its outcome is “inactive”.

With CC(CCO)CC(C)(C)C (stereo not given) as the compound, how does the outcome read?
Its outcome is “inactive”.

For CCCCOCCOC(=O)c1ccccc1C(=O)OCCOCCCC, which outcome is on record?
Its outcome is “inactive”.

With CCCCCCCCOC(=O)c1ccc(O)cc1 as the compound, how does the outcome read?
The outcome was “inactive”.

With CC(=O)CC(C)(C)C1CCCCC1 as the compound, how does the outcome read?
The outcome was “inactive”.

Which outcome does the source give for O=Cc1ccccc1O here?
Its outcome is “inactive”.

For CCCO[Si](OCCC)(OCCC)OCCC, which outcome is on record?
The outcome was “inactive”.

With CCCCC/C=C\C=C\C(=O)OCC as the compound, how does the outcome read?
Its outcome is “inactive”.

Reference: PubChem BioAssay (EPA / NIEHS)
